Hits are enriched below; roughly 0.33% of the tested compounds scored in any of these assays.
FXIa inh: human FXIa protease inhibitors, primary screen, biochemical, single compound per well; purified human FXIa, fluorogenic AMC substrate cleavage; inhibition, % at 10 µM; Coagulation factor XI (Homo sapiens), P03951; 33,000 tested, 0.3% active;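 active = inhibition above 40% in the primary screen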;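 also: 0% = enzyme without compound and 100% = blank wells lacking enzyme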
FXIIa inh: human FXIIa protease inhibitors, primary screen, biochemical, single well | Coagulation factor XII (Homo sapiens), P00748 | purified human FXIIa, AMC substrate fluorescence, 2 h | inhibition, % at 10 µM | 33,000 tested, 0.2% active | AID 701, 2007; in the data active = inhibition above about 30%;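 also: 0% = enzyme with vehicle only and 100% = no enzyme blank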
* marks the source's active call; other numbers are inactive results.

SMILES	FXIa inh	FXIIa inh
CCN1CCN(CC(=O)c2c(C)n(Cc3ccccc3)c3ccc(OC)cc23)CC1	-6	8
O=c1cccc2n1CC1CC2CN(S(=O)(=O)c2ccccc2)C1 (stereo not drawn)	42*	3
O=C(Nc1ccc(F)cc1)N1CC2CC(C1)c1cccc(=O)n1C2 (stereo not drawn)	-9	-10

Screening data from PubChem.
